ADAM17 inh: ADAM17 inhibitors, primary screen, biochemical, QFRET; recombinant ADAM17, EDANS/DABCYL FRET peptide cleavage; 370,000 compounds, 0.83% hits; inhibition, % at 6.95 µM; Disintegrin and metalloproteinase domain-containing protein 17 (Homo sapiens), P78536;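 active means inhibition above the mean of compounds lying between control limits plus 3 SD, set per campaign, cut at about 8.5% in these data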
APOBEC3A inh: APOBEC3A ssDNA deaminase inhibitors, primary screen, selectivity assay for APOBEC3G inhibitor project, biochemical, FAM/TAMRA oligo cleavage fluorescence | recombinant A3A, FAM/TAMRA ssDNA deamination fluorescence | 330,000 compounds, 0.41% hits | AID 493011, 2011 | inhibition, % at 20 µM | DNA dC->dU-editing enzyme APOBEC-3A (Homo sapiens), P31941;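 active means at least 40% inhibition at 20 µM here, with at most 30% in a related deaminase screen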
ADAM10 inh: human ADAM10 inhibitors, primary screen, biochemical, QFRET, HTS; AID 720582, 2013; Disintegrin and metalloproteinase domain-containing protein 10 (Homo sapiens), O14672; 370,000 compounds, 0.62% hits; inhibition, % at 7 µM; recombinant ADAM10, EDANS/DABCYL FRET peptide cleavage, 3 h;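 active means inhibition above a per-campaign cutoff equal to the mean of compounds falling between control-based bounds plus 3 SD, cut at about 20% in these data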
Target sequence (O14672 214-748 limits assumed): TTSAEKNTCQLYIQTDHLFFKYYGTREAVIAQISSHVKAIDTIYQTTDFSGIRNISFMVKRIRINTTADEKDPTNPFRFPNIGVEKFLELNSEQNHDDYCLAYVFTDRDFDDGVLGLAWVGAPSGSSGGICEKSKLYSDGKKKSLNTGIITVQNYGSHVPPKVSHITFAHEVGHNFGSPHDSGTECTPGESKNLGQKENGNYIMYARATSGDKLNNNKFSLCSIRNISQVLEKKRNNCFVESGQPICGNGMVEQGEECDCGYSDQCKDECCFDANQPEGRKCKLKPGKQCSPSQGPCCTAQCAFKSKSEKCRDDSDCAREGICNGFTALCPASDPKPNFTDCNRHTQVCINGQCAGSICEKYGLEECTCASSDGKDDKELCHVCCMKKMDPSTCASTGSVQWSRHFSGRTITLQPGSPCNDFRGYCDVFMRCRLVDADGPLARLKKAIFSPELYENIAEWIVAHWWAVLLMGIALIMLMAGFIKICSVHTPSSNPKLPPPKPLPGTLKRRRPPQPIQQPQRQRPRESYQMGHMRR
A3G deaminase: APOBEC3G DNA deaminase inhibitors, primary screen, biochemical, fluorescence, single-stranded DNA substrate, uHTS; inhibition, % at 20 µM; recombinant A3G, ssDNA deamination FAM/TAMRA fluorescence; AID 493012, 2011; DNA dC->dU-editing enzyme APOBEC-3G (Homo sapiens), Q9HC16; 330,000 compounds, 0.28% hits;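 active means inhibition of at least 40% at 20 µM, with no more than 30% in the related APOBEC3A deaminase screen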
CendR NRP1 mod: modulators of CendR peptide binding to NRP-1, primary screen, biochemical, fluorescence polarization, uHTS. Neuropilin-1 (Homo sapiens), O14786. FAM-RPARPAR peptide binding to NRP-1. inhibition, % at 25 µM. 360,000 compounds, 0.85% hits;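 active means inhibition or corrected inhibition above about 18%, plus a signal ratio from 0.5 to 1.5, limit read from the data, passing the limit was not always enough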
APOBEC3A confirm: APOBEC3A deaminase inhibitors, retest, confirmation, selectivity assay for APOBEC3G inhibitor project, biochemical, single concentration, fluorescence readout; shares compounds with APOBEC3A inh; recombinant A3A, ssDNA deaminase UDG fluorescence assay; inhibition, % at 20 µM; 1,400 compounds, 63% hits;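 active means inhibition reaching a set limit, 80% of the first screen's cutoff, at 20 µM in any replicate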
UDG ctr A3A: E. coli UDG inhibitors, confirmation, counter-screen for APOBEC3A inhibitor project, biochemical, single concentration, fluorescence, FAM/TAMRA oligo; shares compounds with APOBEC3A inh; UDG counterscreen, FAM/TAMRA uracil oligo fluorescence; inhibition, % at 20 µM; 1,000 tested, under 10 active; AID 504714, 2011; call rule not given here
Hits are given with their value; n = inactive; x = no result given. Most compounds without a hit are left out; they make up all but 2.4% or so of the library.

SMILES | ADAM17 inh | APOBEC3A inh | ADAM10 inh | A3G deaminase | CendR NRP1 mod | APOBEC3A confirm | UDG ctr A3A
C[C@@]12CCC3[C@@](CCC4[C@@]3(C)CCC[C@@]4(C)C(=O)O)(CC1=O)C2 (stereo not given in full) | n | n | n | n | n | x | x
CCCCn1c(N)c(N(CCC(C)C)C(=O)C2CC(=O)N(c3cccc(SC)c3)C2)c(=O)[nH]c1=O (stereo not given) | n | 45.2 | n | n | n | n | x
CCN(CC)C(=O)CC[C@H]1CC[C@]2(CCCN(C(=O)c3ccco3)C2)O1 | n | x | n | x | x | x | x
C[n+]1ccccc1/C=C/c1ccc(F)c(F)c1 | n | 52.7 | n | n | n | 55.1 | x
O=C1C=C(O)c2c(O)cc(O)c(O)c2C1=O | n | 83 | n | n | n | 76 | x
COc1ccc(NC(=S)NCCCN2CCCC2)cc1 | n | 40.9 | n | n | n | n | n
O=C(C1=C[C@H](c2coc3ccccc3c2=O)C[C@H](OCCCCO)O1)N1CCN(Cc2ccccc2)CC1 | n | 76 | n | n | n | n | n
CCOC(=O)[C@]12CCCCC/C=C\1N(CCc1ccc(Cl)cc1)C(=O)[C@H]2CC(=O)NCCc1ccccc1OC | n | x | n | x | x | x | x
COc1ccc(N2CC(C(=O)Nc3ccc(S(=O)(=O)N4CCOCC4)cc3)CC2=O)cc1 (stereo not given) | n | 47.9 | n | n | n | n | x
O=C(Nc1ccc(NC(=O)c2ccc(Cl)cc2Cl)cc1)c1cccs1 | n | 54 | n | n | n | 41 | n
O=C(Nc1nc2ncccn2c1-c1ccccc1)c1ccc(F)cc1 | n | x | n | x | x | x | x
CC[C@]1(c2ccc(C)cc2)C(=O)N(C(=O)OC(C)C)N1C(=O)OC(C)C | n | x | n | x | x | x | x
Cc1cc(C)c(C)c(S(=O)(=O)N2CCC(C(=O)Nc3ccc(S(=O)(=O)N4CCOCC4)cc3)CC2)c1C | n | 40.6 | n | n | n | n | x
COC(=O)[C@]12C[C@H](CC(=O)N3CCSCC3)C(=O)N(Cc3ccc4c(c3)OCO4)C1=C[C@H](COCc1ccccc1)O[C@@H]2C | n | x | n | x | x | x | x
COc1ccc(CNc2nc(SC)n[nH]2)cc1OC | n | n | n | n | n | x | x
CN(c1ccc(Br)cc1)S(=O)(=O)c1ccc2[nH]cc(C(=O)NCCN3CCOCC3)c(=O)c2c1 | n | 42.0 | n | n | n | n | x
Cc1cccc2nc(C(=O)Nc3cc(Cl)ccc3-n3cncn3)cn12 | n | 49.1 | n | n | n | 35.9 | n
CCCOc1cccc(C2C(C(=O)c3cc4ccccc4o3)=C(O)C(=O)N2c2cc(C)on2)c1 (stereo not given) | n | 57 | n | n | n | n | n
C[n+]1ccccc1/C=C/c1ccc2ncccc2c1 | n | 74.6 | n | n | n | 75.3 | n
O=C(CSc1nc2ccccc2nc1N1CCOCC1)N1CCN(c2cccc(C(F)(F)F)c2)CC1 | n | x | n | x | x | x | x
CCn1c(N2CCN(CC(=O)c3c(C)n(C)c4ccccc34)CC2)nc2c1c(=O)[nH]c(=O)n2C | n | 49 | n | n | n | n | x
CCCCOc1ccc(C(=O)n2ccc3ccc(-c4ccc5ccn(Cc6ccccc6)c5c4)cc32)cc1 | n | x | n | x | x | x | x
Cc1ccc(CN2CC=CCS2(=O)=O)cc1 | n | x | n | x | x | x | x
O=C(/C=C/c1ccco1)Nc1scc(-c2ccccc2)c1C(=O)O | n | 59 | n | n | n | 69 | n
COCCn1c(SCC(=O)Nc2ccccc2F)nc2c([nH]c3ccccc32)c1=O | n | n | n | n | n | x | x
SMILES | ADAM17 inh | APOBEC3A inh | ADAM10 inh | A3G deaminase | CendR NRP1 mod | APOBEC3A confirm | UDG ctr A3A
CC(=O)/C(C[N+]1(C)CCCCC1)=N\O | n | 41.0 | n | n | n | 82.1 | n
Cc1ccc(/C=C2\SC(N)=NC2=O)s1 | n | 56.1 | n | n | n | n | n
Cc1cc(O)c(Sc2ncn[nH]2)cc1NS(=O)(=O)c1ccc(Cl)cc1 | n | n | n | n | n | x | x
O=C(CSc1nnc(-c2ccccc2)n1-c1ccc(Cl)cc1)c1ccc(Cl)cc1 | n | x | n | x | x | x | x
COc1ccc(NS(=O)(=O)c2ccc(S(=O)(=O)N(C)C)cc2)cc1S(N)(=O)=O | n | 76.8 | n | n | n | n | n
CCc1ccc(/C=C/c2c[nH]c3ccccc23)[n+](CC)c1 | n | 64.5 | n | n | n | 68.7 | n
CC[n+]1ccc2cc(OC)c(OC)cc2c1Cc1ccc(OC)c(OC)c1 | x | 69.5 | x | n | n | 43.4 | x
Nc1cc(N)nc(SCC(=O)Nc2ccc(Br)cc2Cl)n1 | n | 58 | n | n | n | 56 | n
CC(C)(C)OC(=O)NCc1cc(F)ccc1/C=C/S(=O)(=O)NCc1ccc(F)cc1 | n | x | n | x | x | x | x
COC(=O)C1=C(C)NC(=S)NC1c1ccc(Br)cc1 (stereo not given) | n | x | n | x | x | x | x
COc1ccccc1Oc1ccc(S(=O)(=O)N2CCCCC2)cc1NC(=O)CCNC(C)=O | n | 58.3 | n | n | n | n | x
CCCC[C@@H]1C(=O)N2N=C(c3ccccc3)c3ccccc3[C@H]2N2N=C(c3ccccc3)c3ccccc3[C@@H]12 | n | x | n | x | x | x | x
CCN1C(=O)[C@@H]2[C@@H](c3ccc(-c4ccc(C(C)=O)cc4)cc3)N3CCC[C@@]3(C(=O)OC)[C@@H]2C1=O | n | n | n | n | n | x | x
Cc1ccccc1CN1CCCCC(NC(=O)C(C)(C)C)C1=O (stereo not given) | n | x | n | x | x | x | x
Cc1ccc(C)c(NC(=O)Cn2cc(C(=O)C3CC3)c3ccccc32)c1 | n | 70.7 | n | n | n | 61.7 | n
O=S(=O)(Nc1ncnc2sc3c(c12)CCC3)c1ccc2ccccc2c1 | n | n | n | n | n | x | x
CCOC(=O)[C@@]12CCCC3=C1N(CCC3)C(=O)[C@H]2CC(=O)N1CCCC1 | n | x | n | x | x | x | x
Cn1c(SCC(=O)N2CCOCC2)nnc1-c1ccccc1 | n | 54 | n | n | n | n | x
Cc1ccccc1N(C)C(=O)Cn1nnc(-c2ccccc2F)n1 | n | x | n | x | x | x | x
COc1ccc(CN2C[C@H](COCc3ccccc3)Oc3cccc(Oc4ccc(C(C)C)cc4)c3S2(=O)=O)cc1 | n | x | n | x | x | x | x
CCC1CCc2sc(C(=O)Nc3cc(S(=O)(=O)N4CCOCC4)ccc3OC)cc2C1 (stereo not given) | n | x | n | x | x | x | x
C[N+](C)(C)CCCNC(=O)c1ccc(/C=N/O)nc1 | n | 41.4 | n | n | n | 71.9 | n
CC[n+]1ccccc1/C=C1\Sc2ccc(C)cc2N1C | n | 53.7 | n | n | n | 84.0 | n
Cc1nc2nc(C)n(-c3ccccc3)c2s1 | n | n | n | n | n | 46.9 | n
COC(=O)[C@H](CC(C)C)N(CCc1cn(Cc2ccccc2)nn1)S(=O)(=O)c1ccc(F)cc1Br | n | x | n | x | x | x | x
